# Experimental data reported in PubChem BioAssay AID1159580 (chemical genetic matrix, 2015).
# Among all 5,500 compounds or so, about 2,000 (36%) were called active. Another 18% or so got no clear call; they are omitted. This is one part of the list. A number with no mark means an inactive call. Cut-off read from the data, not from the text of the source: active = normalized growth mostly below about 0.91 (no sharp cut-off); inconclusive = no clear call, values can overlap the other calls; inactive = mostly above about 0.92.
# Test: chemical genetic growth profiling, strain panel (AID 1159580);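 note: tested at 20 µM; growth read once vehicle control cultures reached saturation at 30 °C; 1 = growth at the plate median or of vehicle wells; lower values mean less growth of the strain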
# Conditions: S. cerevisiae deletion strains, growth OD
# [1] = locus YAR019C, strain CDC15, active compounds read low
# [2] = locus YBL105C, strain PKC1, active compounds read low
# [3] = locus YBR135W, strain CKS1, active compounds read low
# [4] = locus YBR136W, strain MEC1, active compounds read low
# [5] = locus YBR160W, strain CDC28, active compounds read low
# [6] = locus YDL017W, strain CDC7, active compounds read low
# [7] = locus YDL028C, strain MPS1, active compounds read low
# [8] = locus YDL101C, strain DUN1, active compounds read low
# [9] = locus YDL108W, strain KIN28, active compounds read low
# [10] = locus YDL132W, strain cdc53, active compounds read low
# [11] = locus YDL214C, strain PRR2, active compounds read low
# [12] = locus YDR052C, strain DBF4, active compounds read low
# [13] = locus YDR054C, strain cdc34, active compounds read low
# [14] = locus YDR226W, strain ADK1, active compounds read low
# [15] = locus YDR477W, strain SNF1, active compounds read low
# [16] = locus YER123W, strain YCK3, active compounds read low
# [17] = locus YER133W, strain GLC7, active compounds read low
# [18] = locus YFL009W, strain cdc4, active compounds read low
# [19] = locus YFL029C, strain CAK1, active compounds read low
# [20] = locus YFR003C, strain YPI1, active compounds read low
# [21] = locus YFR019W, strain FAB1, active compounds read low
# [22] = locus YFR028C, strain CDC14, active compounds read low
# [23] = locus YGR040W, strain KSS1, active compounds read low
# [24] = locus YGR052W, strain FMP48, active compounds read low
# [25] = locus YGR092W, strain DBF2, active compounds read low
# [26] = locus YHR030C, strain SLT2, active compounds read low
# [27] = locus YHR079C, strain IRE1, active compounds read low
# [28] = locus YHR082C, strain KSP1, active compounds read low
# [29] = locus YHR205W, strain SCH9, active compounds read low
# [30] = locus YIL147C, strain SLN1, active compounds read low
# [31] = locus YJL095W, strain BCK1, active compounds read low
# [32] = locus YJL157C, strain FAR1, active compounds read low
# [33] = locus YJR016C, strain ILV3, active compounds read low
# [34] = locus YJR066W, strain TOR1 (second series), active compounds read low
# [35] = locus YJR066W, strain TOR1, active compounds read low
# [36] = locus YKL048C, strain ELM1, active compounds read low
# [37] = locus YKL067W, strain YNK1, active compounds read low
# [38] = locus YKL101W, strain HSL1, active compounds read low
# [39] = locus YKL193C, strain SDS22, active compounds read low
# [40] = locus YKL203C, strain TOR2, active compounds read low
# [41] = locus YLR113W, strain HOG1, active compounds read low
# [42] = locus YLR133W, strain CKI1, active compounds read low
# [43] = locus YLR403W, strain SFP1, active compounds read low
# [44] = locus YML070W, strain DAK1, active compounds read low
# [45] = locus YMR001C, strain CDC5, active compounds read low
# [46] = locus YMR205C, strain PFK2 (second series), active compounds read low
# [47] = locus YMR277W, strain FCP1, active compounds read low
# [48] = locus YNL006W, strain LST8, active compounds read low
# [49] = locus YNL020C, strain ARK1, active compounds read low
# [50] = locus YNL161W, strain CBK1, active compounds read low
# [51] = locus YNL183C, strain NPR1, active compounds read low
# [52] = locus YNL207W, strain RIO2, active compounds read low
# [53] = locus YNL222W, strain SSU72, active compounds read low
# [54] = locus YNL307C, strain MCK1 (second series), active compounds read low
# [55] = locus YOL078W, strain AVO1, active compounds read low
# [56] = locus YOL136C, strain PFK27, active compounds read low
# [57] = locus YOR061W, strain CKA2, active compounds read low
# [58] = locus YOR119C, strain RIO1, active compounds read low
# [59] = locus YOR231W, strain MKK1, active compounds read low
# [60] = locus YOR329C, strain SCD5, active compounds read low
# [61] = locus YPL031C, strain PHO85, active compounds read low
# [62] = locus YPL153C, strain RAD53, active compounds read low
# [63] = locus YPL204W, strain HRR25, active compounds read low
# [64] = locus YPL209C, strain IPL1, active compounds read low
# [65] = locus YPL256C, strain CLN2, active compounds read low
# [66] = locus YPR025C, strain CCL1, active compounds read low
# [67] = locus YPR106W, strain ISR1, active compounds read low
# [68] = locus YPR111W, strain DBF20, active compounds read low
# [69] = strain NNK1, active compounds read low
# [70] = strain TSCII, active compounds read low
smiles,measurement,setting,value
O=C1Nc2ccccc2/C1=N/N=C\c1cc(Br)cc(Br)c1O,normalized growth,[1],0.947
same,normalized growth,[2],0.959
same,normalized growth,[3],0.964
same,normalized growth,[4],0.955
same,normalized growth,[5],0.959
same,normalized growth,[6],0.957
same,normalized growth,[7],0.95
same,normalized growth,[8],0.946
same,normalized growth,[9],0.957
same,normalized growth,[10],0.944
same,normalized growth,[11],0.231 (active)
same,normalized growth,[12],0.944
same,normalized growth,[13],0.916
same,normalized growth,[14],0.951
same,normalized growth,[15],0.246 (active)
same,normalized growth,[16],0.233 (active)
same,normalized growth,[17],0.249 (active)
same,normalized growth,[18],0.945
same,normalized growth,[19],0.949
same,normalized growth,[20],0.947
same,normalized growth,[21],0.396 (active)
same,normalized growth,[22],0.964
same,normalized growth,[23],0.278 (active)
same,normalized growth,[24],0.132 (active)
same,normalized growth,[25],0.121 (active)
same,normalized growth,[26],0.128 (active)
same,normalized growth,[27],0.132 (active)
same,normalized growth,[28],0.124 (active)
same,normalized growth,[29],0.0116 (active)
same,normalized growth,[30],0.948
same,normalized growth,[31],0.112 (active)
same,normalized growth,[32],0.147 (active)
same,normalized growth,[33],0.969
same,normalized growth,[34],0.393 (active)
same,normalized growth,[35],0.114 (active)
same,normalized growth,[36],0.303 (active)
same,normalized growth,[37],0.194 (active)
same,normalized growth,[38],0.225 (active)
same,normalized growth,[39],0.937
same,normalized growth,[40],0.209 (active)
same,normalized growth,[41],0.331 (active)
same,normalized growth,[42],0.134 (active)
same,normalized growth,[43],0.0728 (active)
same,normalized growth,[44],0.259 (active)
same,normalized growth,[45],0.945
same,normalized growth,[46],0.204 (active)
same,normalized growth,[47],0.959
same,normalized growth,[48],0.764 (active)
same,normalized growth,[49],0.114 (active)
same,normalized growth,[50],0.943
same,normalized growth,[51],0.128 (active)
same,normalized growth,[52],0.957
same,normalized growth,[53],0.96
same,normalized growth,[54],0.128 (active)
same,normalized growth,[55],0.937
same,normalized growth,[56],0.198 (active)
same,normalized growth,[57],0.105 (active)
same,normalized growth,[58],0.184 (active)
same,normalized growth,[59],0.139 (active)
same,normalized growth,[60],0.937
same,normalized growth,[61],0.203 (active)
same,normalized growth,[62],0.196 (active)
same,normalized growth,[63],0.199 (active)
same,normalized growth,[64],0.967
same,normalized growth,[65],0.313 (active)
same,normalized growth,[66],0.959
same,normalized growth,[67],0.943
same,normalized growth,[68],0.933
same,normalized growth,[69],0.34 (active)
same,normalized growth,[70],0.951
O=C1Nc2ccccc2/C1=N/N=C\c1ccccc1Cl,normalized growth,[1],0.975
same,normalized growth,[2],0.967
same,normalized growth,[3],0.986
same,normalized growth,[4],0.966
same,normalized growth,[5],0.972
same,normalized growth,[6],0.97
same,normalized growth,[7],0.97
same,normalized growth,[8],0.97
same,normalized growth,[9],0.969
same,normalized growth,[10],0.977
same,normalized growth,[11],0.92
same,normalized growth,[12],0.968
same,normalized growth,[13],0.97
same,normalized growth,[14],0.987
same,normalized growth,[15],0.909
same,normalized growth,[16],0.85
same,normalized growth,[17],0.928
same,normalized growth,[18],0.978
same,normalized growth,[19],0.982
same,normalized growth,[20],0.966
same,normalized growth,[21],0.935
same,normalized growth,[22],0.987
same,normalized growth,[23],0.903
same,normalized growth,[24],0.838
same,normalized growth,[25],0.867
same,normalized growth,[26],0.83 (active)
same,normalized growth,[27],0.906
same,normalized growth,[28],0.918
same,normalized growth,[29],0.858
same,normalized growth,[30],0.973
same,normalized growth,[31],0.798
same,normalized growth,"locus YJL128C, strain PBS2, active compounds read low",0.925
same,normalized growth,[32],0.928
same,normalized growth,[33],0.986
same,normalized growth,[34],0.916
same,normalized growth,[35],0.9
same,normalized growth,[36],0.901
same,normalized growth,[37],0.896
same,normalized growth,[38],0.893
same,normalized growth,[39],0.971
same,normalized growth,[40],0.954
same,normalized growth,[41],0.708 (active)
same,normalized growth,[42],0.916
same,normalized growth,[43],0.902
same,normalized growth,[44],0.897
same,normalized growth,[45],0.976
same,normalized growth,[46],0.887
same,normalized growth,[47],0.972
same,normalized growth,[48],0.974
same,normalized growth,[49],0.896
same,normalized growth,[50],0.976
same,normalized growth,[51],0.841
same,normalized growth,[52],0.974
same,normalized growth,[53],0.979
same,normalized growth,[54],0.855
same,normalized growth,[55],0.968
same,normalized growth,[56],0.904
same,normalized growth,[57],0.888
same,normalized growth,[58],0.93
same,normalized growth,[59],0.823
same,normalized growth,[60],0.965
same,normalized growth,[61],0.877
same,normalized growth,[62],0.915
same,normalized growth,[63],0.888
same,normalized growth,[64],0.977
same,normalized growth,[65],0.907
same,normalized growth,[66],0.97
same,normalized growth,[67],0.97
same,normalized growth,[68],0.963
same,normalized growth,[69],0.967
same,normalized growth,[70],0.976
